# Where “and” joins values, the source holds several entries; their conditions need not be identical. Equal entries are not always repeated. Inconclusive results are not listed. Some structures have more than one record in an assay (separate samples or runs), and their calls can disagree. Calls of active or inactive are those of the source. Rule for the calls, unless noted: active = hit-call score of the fitted dose curve at least 0.9, where 1 is the maximum; inactive = score below 0.9.
# Experiments:
# [1] = CCTE_Mundy_HCI_Cortical_Synap_Neur_Matur_NeuriteSpotCountPerNeuron: CCTE's Synaptogenesis and Neurite Maturation Assay in rat cortical cells for Neurite Spot Count per Neuron Count, Mundy Lab (AID 2284215)
# How it was run: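 Rat primary cortical cells received AraC at DIV 5, then chemicals with a media change at DIV 7, and were fixed at DIV 12. Synaptophysin puncta on MAP2-stained neurites per neuron were counted by high-content imaging, fitted relative to DMSO.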
# [2] = CCTE_Mundy_HCI_Cortical_Synap_Neur_Matur_SynapseCount: CCTE's Synaptogenesis and Neurite Maturation Assay in rat cortical cells for Synapse Count, Mundy Lab (AID 2284218)
# How it was run: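 Synapse count per neuron is measured in rat cortical neurons exposed to chemicals between DIV 7 and DIV 12, with glial growth arrested by AraC at DIV 5. Synaptophysin and MAP2 staining is imaged automatically; activity is fitted relative to DMSO.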
# [3] = CCTE_Mundy_HCI_Cortical_Synap_Neur_Matur_NeuriteCount: CCTE's Synaptogenesis and Neurite Maturation Assay in rat cortical cells for Neurite Count, Mundy Lab (AID 2284222)
# How it was run: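 Chemical exposure runs DIV 7–12 in rat cortical cultures, glia suppressed by AraC at DIV 5; measurement is at DIV 12. Imaging-derived neurite counts are fitted against DMSO baseline.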
# [4] = CCTE_Mundy_HCI_Cortical_Synap_Neur_Matur_CellBodySpotCount: CCTE's Synaptogenesis and Neurite Maturation Assay in rat cortical cells for Cell Body Spot Count, Mundy Lab (AID 2284223)
# How it was run: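 Rat primary cortical cultures received AraC at DIV 5 to arrest glia, were dosed with chemical at DIV 7 with media change, and were fixed at DIV 12 (288.33 h). Synaptophysin puncta on MAP2-positive cell bodies per neuron were counted by high-content imaging versus DMSO.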
# [5] = UKN2_HCS_IMR90_cell_viability: Viability Assessment in the University of Konstanz (UKN) Leist Lab Neural Crest Cell Migration Assay in human induced IMR90 Pluripotent Stem Cells (UKN2) (AID 2284233);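 note: viability of neural crest cells differentiated from IMR90 iPSC measured by calcein-AM fluorescence imaging; cells exposed to compound for 24 h after a 24 h migration phase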
# How it was run: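 Human IMR90-derived neural crest cells were allowed to migrate for 24 h into a cell-free zone, then exposed to test chemicals for 24 h. Calcein-AM and Hoechst staining with high-content imaging gave viability, analysed against DMSO baseline.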
# [6] = CCTE_Mundy_HCI_Cortical_NOG_NeuronCount: CCTE's Neurite Outgrowth Assay in rat cortical cells for Neuron Count, Mundy Lab (AID 2284236; active = hit-call score of the fitted dose curve at least 0.9, where 1 is the maximum;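 note: neurons counted by imaging betaIII-tubulin and Hoechst stained cortical cells; cells exposed to compound for about 48 hours before fixation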)
# How it was run: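 Read-out: neuron number by high-content imaging of betaIII-tubulin (Alexa Fluor-488) and Hoechst-labelled rat primary cortical cells.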
# [7] = CCTE_Mundy_HCI_Cortical_NOG_BPCount: CCTE's Neurite Outgrowth Assay in rat cortical cells for Branch Point Count, Mundy Lab (AID 2284237);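 note: branch points counted about two days after chemical exposure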
# How it was run: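 Measured 50.33 h after dosing, this morphology endpoint uses rat primary cortical cultures labelled for betaIII-tubulin. Branch points are quantified by high-content imaging, with DMSO as negative control and baseline.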
# [8] = CCTE_Mundy_HCI_hNP1_Casp3_7: CCTE's Caspase-Glo 3/7 Assay in human neuroprogenitor cells for Apoptosis, Mundy Lab (AID 2284240)
# How it was run: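 Apoptosis is scored by activated caspase-3/7 luminescence in WA09-derived neural progenitor cells, measured 26.5 h after chemical dosing. Values represent gain of signal relative to DMSO vehicle.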
# [9] = CCTE_Mundy_HCI_hNP1_CellTiter: CCTE's Cell Titer-Glo 2 Assay in human neuroprogenitor cells for Viability, Mundy Lab (AID 2284241; active = hit-call score of the fitted dose curve at least 0.9, where 1 is the maximum)
# How it was run: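 Human neural progenitor cells (hNP1, WA09-derived) were plated on poly-L-ornithine/laminin and grown 40 to 44 hours at 37 °C, 5% CO2 before chemical addition. Twenty-four hours later, ATP was measured by CellTiter-Glo luminescence; loss of signal versus DMSO indicates reduced viability.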
# [10] = CCTE_Mundy_HCI_Cortical_Synap_Neur_Matur_NeuronCount: CCTE's Synaptogenesis and Neurite Maturation Assay in rat cortical cells for Neuron Count, Mundy Lab (AID 2284242; active = hit-call score of the fitted dose curve at least 0.9, where 1 is the maximum;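 note: neuron number from Hoechst nuclei and MAP2 staining by high-content imaging; hits reduce neuron count versus DMSO baseline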)
# How it was run: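 Imaging-based neuron count in rat cortical cultures after chemical exposure from DIV 7 to DIV 12, with AraC added at DIV 5. Activity is fitted relative to DMSO.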
# [11] = read-out: Monokine induced gamma interferon (MIG), CXCL9 (gene 4283); test: BSK_KF3CT_MIG: BioMAP Diversity Plus: KF3CT Assay for Monokine induced gamma interferon (MIG) Biomarker Activity (AID 2284248); details: primary human keratinocytes with fibroblasts
# How it was run: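 Human keratinocyte plus foreskin fibroblast primary co-culture dosed with test chemical for 24 h; MIG level measured by ELISA and fitted in the positive direction against DMSO as baseline.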
# [12] = read-out: Collagen I, COL1A1 (gene 1277); test: BSK_hDFCGF_CollagenI: BioMAP Diversity Plus: hDFCGF Assay for Collagen I Biomarker Activity (AID 2284250); details: primary human foreskin fibroblasts
# How it was run: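 Cells were primary human foreskin fibroblasts treated for 24 h. Collagen I levels were then determined by ELISA and compared against DMSO controls.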
# [13] = read-out: Interferon-inducible T-cell alpha chemoattractant (ITAC), CXCL11 (gene 6373); test: BSK_hDFCGF_ITAC: BioMAP Diversity Plus: hDFCGF Assay for Interferon-inducible T-cell alpha chemoattractant (ITAC) Biomarker Activity (AID 2284251); details: primary human foreskin fibroblasts
# How it was run: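 Fibroblasts (human foreskin, primary) are treated with chemical, cultured 24 h, then assayed for I-TAC by ELISA. Overt toxicity is checked in parallel cultures by sulforhodamine B staining of total protein at the same time point.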
# [14] = read-out: Plasminogen activator inhibitor-1 (PAI1), SERPINE1 (gene 5054); test: BSK_KF3CT_PAI1: BioMAP Diversity Plus: KF3CT Assay for Plasminogen activator inhibitor-1 (PAI1) Biomarker Activity (AID 2284252); details: primary human keratinocytes with fibroblasts
# How it was run: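 Signal is PAI-1 detected by ELISA in a human skin-derived keratinocyte/fibroblast co-culture, 24 h after dosing; DMSO served as negative control and baseline.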
# [15] = read-out: Interleukin-8 (IL8), CXCL8 (gene 3576); test: BSK_KF3CT_IL8: BioMAP Diversity Plus: KF3CT Assay for Interleukin-8 (IL8) Biomarker Activity (AID 2284254); details: primary human keratinocytes with fibroblasts
# How it was run: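 Human primary keratinocyte plus foreskin fibroblast co-culture dosed with test chemicals; IL-8 measured by ELISA 24 h after dosing. Activity fitted in the positive direction relative to DMSO negative control.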
# [16] = read-out: Intercellular Adhesion Molecule 1 (ICAM1), ICAM1 (gene 3383); test: BSK_BE3C_ICAM1: BioMAP Diversity Plus: BE3C Assay for Intercellular Adhesion Molecule 1 (ICAM1) Biomarker Activity (AID 2284278); details: primary human bronchial epithelial cells;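 note: cell-surface ICAM-1 protein level quantified by ELISA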
# How it was run: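 Measured by ELISA: ICAM-1 expressed by primary human bronchial epithelial cells 24 h after compound treatment, with upward-direction fitting versus DMSO vehicle.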
# [17] = read-out: Interferon-inducible T-cell alpha chemoattractant (ITAC), CXCL11 (gene 6373); test: BSK_BE3C_ITAC: BioMAP Diversity Plus: BE3C Assay for Interferon-inducible T-cell alpha chemoattractant (ITAC) Biomarker Activity (AID 2284279); details: primary human bronchial epithelial cells
# How it was run: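 BE3C cells (human primary bronchial epithelium), 24 h compound exposure, I-TAC by ELISA, DMSO = negative control/baseline, positive fitting direction.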
# [18] = read-out: Interleukin-8 (IL8), CXCL8 (gene 3576); test: BSK_BE3C_IL8: BioMAP Diversity Plus: BE3C Assay for Interleukin-8 (IL8) Biomarker Activity (AID 2284280); details: primary human bronchial epithelial cells
# How it was run: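 IL-8 signal gain, normalised to DMSO vehicle, was scored after a 24 h chemical exposure of primary human bronchial epithelial cells, with detection by ELISA.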
# [19] = read-out: Epidermal growth factor receptor (EGFR), EGFR (gene 1956); test: BSK_BE3C_EGFR: BioMAP Diversity Plus: BE3C Assay for Epidermal growth factor receptor (EGFR) Biomarker Activity (AID 2284281); details: primary human bronchial epithelial cells
# How it was run: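 Compound is added to human bronchial epithelial cells, cells incubate 24 h, then EGFR is detected by ELISA. Values reflect positive-direction fitting relative to DMSO.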
# KRT18 (gene 3875) = test: BSK_BE3C_Keratin818: BioMAP Diversity Plus: BE3C Assay for Keratin 818 Biomarker Activity (AID 2284282); details: primary human bronchial epithelial cells
# How it was run: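 BE3C: human bronchial epithelial primary cells, 24 h exposure, Keratin 8/18 ELISA; DMSO = negative control/baseline; cytotoxicity by parallel SRB stain (0.1% SRB after 10% TCA fixation, 560 nm).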
# [20] = read-out: Matrix Metallopeptidase 9 (MMP9), MMP9 (gene 4318); test: BSK_BE3C_MMP9: BioMAP Diversity Plus: BE3C Assay for Matrix Metallopeptidase 9 (MMP9) Biomarker Activity (AID 2284283); details: primary human bronchial epithelial cells
# How it was run: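 Human primary bronchial epithelial cells in the BE3C system were dosed with compound for 24 h. MMP-9 was measured by ELISA, and the positive-direction response was fitted relative to DMSO as baseline. Parallel SRB staining gauged cytotoxicity.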
smiles,measurement,setting,value
[Cd+2].[Cl-].[Cl-],AC50,[1],1.19 µM (active)
same,AC50,[2],1.25 µM (active)
same,AC50,[3],2.71 µM (active)
same,AC50,[4],6.06 µM (active)
same,AC50,[5],4.14 µM (active)
same,AC50,[6],9.84 µM (active)
same,AC50,[7],18.9 µM (active)
same,outcome,[8],inactive
same,outcome,[9],inactive
same,AC50,[10],0.728 µM (active)
same,AC50,[11],33.6 µM (active) and 36.8 µM (active)
same,AC50,[12],1.42 µM (active) and 465 nM (active)
same,AC50,[13],10 µM (active) and 7.2 µM (active)
same,AC50,[14],34.5 µM (active) and 29.9 µM (active)
same,AC50,[15],26.8 µM (active)
same,outcome,[15],inactive
same,outcome,[16],inactive
same,AC50,[17],28.9 µM (active) and 31.5 µM (active)
same,AC50,[18],0.0538 µM (active)
same,outcome,[18],inactive
same,AC50,[19],31.6 µM (active) and 12.3 µM (active)
same,outcome,KRT18 (gene 3875),inactive
same,AC50,[20],32 µM (active) and 27.7 µM (active)

# Source: PubChem BioAssay (EPA / NIEHS)
